Experimental data from PubChem BioAssay (NCATS).
Values joined by “and” are separate entries in the source; they are usually repeats but may differ in a detail not shown here. Equal values may be shown once. Results filed as inconclusive are left out. A call without a number means that no potency is given here. Some compounds were tested as several samples or in several runs, with calls that do not always agree. Active and inactive are the calls of the source. Calls follow the shape of the dose curve; as a rule, active = well fitted curve in the direction sought with a large enough effect; inconclusive = small, poorly fitted or top-dose-only effect, or another doubt; inactive = no such curve, though single readings can be large; an effect the other way counts as inactive or inconclusive.

Key:
[1] = Primary qHTS for inhibitors of nuclear receptor binding SET domain protein 2 (NSD2) in an isogenic RCH-ACV NSD2 p.E1099K mutant (9B) (AID 1645876); details: RCH-ACV NSD2 E1099K (9B) viability, CellTiter-Glo, 72 h; series mostly up to 44.9 µM; also: nearly all actives have a fitted effect of over 70% in size; also: potency is read from the fitted curve at half-maximal effect
[2] = Primary qHTS for inhibitors of nuclear receptor binding SET domain protein 2 (NSD2) in an RCH-ACV wild type WT cells (2C) (AID 1645877); details: RCH-ACV (leukaemia line) NSD2 WT (2C) viability, CellTiter-Glo, 72 h; series mostly up to 44.9 µM; also: nearly all actives have a fitted effect of over 70% in size; also: potency is read from the fitted curve at half-maximal effect
[3] = molecular target: Catechol O-methyltransferase (Homo sapiens) (UniProt P21964); assay: Confirmatory Screen for Target Class Profiling of Small Molecule Inhibitors of Methyltransferases (AID 1745852); details: MTase-Glo luminescence, SAH detection, recombinant enzyme; measured here: COMT max response; stronger effect = lower value
[4] = molecular target: Guanidinoacetate N-methyltransferase (Homo sapiens) (UniProt Q14353); assay: as above; details: MTase-Glo luminescence, SAH detection, recombinant enzyme; at 57.3 µM (top of the series)
[5] = molecular target: Rap guanine nucleotide exchange factor 3 (Homo sapiens) (UniProt O95398); assay: Confirmatory qHTS for antagonist of cAMP-regulated guanine nucleotide exchange factor 3 (EPAC1) (AID 1645880); details: EPAC1 Rap1B-BODIPY-GDP exchange, fluorescence; series mostly up to 115 µM; also: nearly all actives have a fitted effect of over 55% in size
Method in brief: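 Released BODIPY-GDP fluoresces less than Rap1-bound BODIPY-GDP; the signal is followed at 480/540 nm at 5-min intervals over 30 min, after 5 min at room temperature. Reactions contain 100 nM EPAC1, 250 nM RAP1B-BODIPY-GDP and 50 uM GDP; results are normalized to ATA and DMSO.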

[6] = molecular target: Rap guanine nucleotide exchange factor 3 (Homo sapiens) (UniProt O95398); assay: Confirmatory qHTS for agonist of cAMP-regulated guanine nucleotide exchange factor 3 (EPAC1) (AID 1645881); details: EPAC1 Rap1B BODIPY-GDP exchange fluorescence, 100% = cAMP control response; series mostly up to 154 µM;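 also: EPAC1 catalysed release of BODIPY-GDP from Rap1B seen as fluorescence loss; nearly all actives have a fitted effect of over 75% in size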
[7] = molecular target: Rap guanine nucleotide exchange factor 4 (Homo sapiens) (UniProt Q8WZA2); assay: Confirmatory qHTS for agonist of cAMP-regulated guanine nucleotide exchange factor 4 (EPAC2) (AID 1645884); details: EPAC2 GEF activity, Rap1B-BODIPY-GDP fluorescence; series mostly up to 154 µM;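 also: nucleotide exchange releases bodipy-GDP from Rap1 and this lowers its fluorescence; nearly all actives have a fitted effect of over 65% in size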
[8] = molecular target: Rap guanine nucleotide exchange factor 4 (Homo sapiens) (UniProt Q8WZA2); assay: Confirmatory qHTS for antagonist of cAMP-regulated guanine nucleotide exchange factor 4 (EPAC2) (AID 1645885); details: EPAC2 Rap1B-BODIPY-GDP exchange fluorescence, biochemical; series mostly up to 114 µM; also: nearly all actives have a fitted effect of over 25% in size; also: potency is read from the fitted curve at half-maximal effect
[9] = molecular target: Rap guanine nucleotide exchange factor 3 (Homo sapiens) (UniProt O95398); assay: Counterscreen qHTS for antagonist of cAMP-regulated guanine nucleotide exchange factor 3 (EPAC1) (AID 1645888); details: Rap1B-BODIPY-GDP nucleotide exchange, fluorescence; series mostly up to 154 µM
Method in brief: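 Rap1B-BODIPY-GDP 250 nM + GDP 50 uM; cpds 7-pt, final 9.74 nM–152 uM (activator mode) or from 7.32 nM upwards (inhibitor mode); RT; FI 480/540 nm at 5 and 30 min, then ± cAMP, reread.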

Rap guanine nucleotide exchange factor 4 (Homo sapiens), sequence (Q8WZA2 whole entry, looked up): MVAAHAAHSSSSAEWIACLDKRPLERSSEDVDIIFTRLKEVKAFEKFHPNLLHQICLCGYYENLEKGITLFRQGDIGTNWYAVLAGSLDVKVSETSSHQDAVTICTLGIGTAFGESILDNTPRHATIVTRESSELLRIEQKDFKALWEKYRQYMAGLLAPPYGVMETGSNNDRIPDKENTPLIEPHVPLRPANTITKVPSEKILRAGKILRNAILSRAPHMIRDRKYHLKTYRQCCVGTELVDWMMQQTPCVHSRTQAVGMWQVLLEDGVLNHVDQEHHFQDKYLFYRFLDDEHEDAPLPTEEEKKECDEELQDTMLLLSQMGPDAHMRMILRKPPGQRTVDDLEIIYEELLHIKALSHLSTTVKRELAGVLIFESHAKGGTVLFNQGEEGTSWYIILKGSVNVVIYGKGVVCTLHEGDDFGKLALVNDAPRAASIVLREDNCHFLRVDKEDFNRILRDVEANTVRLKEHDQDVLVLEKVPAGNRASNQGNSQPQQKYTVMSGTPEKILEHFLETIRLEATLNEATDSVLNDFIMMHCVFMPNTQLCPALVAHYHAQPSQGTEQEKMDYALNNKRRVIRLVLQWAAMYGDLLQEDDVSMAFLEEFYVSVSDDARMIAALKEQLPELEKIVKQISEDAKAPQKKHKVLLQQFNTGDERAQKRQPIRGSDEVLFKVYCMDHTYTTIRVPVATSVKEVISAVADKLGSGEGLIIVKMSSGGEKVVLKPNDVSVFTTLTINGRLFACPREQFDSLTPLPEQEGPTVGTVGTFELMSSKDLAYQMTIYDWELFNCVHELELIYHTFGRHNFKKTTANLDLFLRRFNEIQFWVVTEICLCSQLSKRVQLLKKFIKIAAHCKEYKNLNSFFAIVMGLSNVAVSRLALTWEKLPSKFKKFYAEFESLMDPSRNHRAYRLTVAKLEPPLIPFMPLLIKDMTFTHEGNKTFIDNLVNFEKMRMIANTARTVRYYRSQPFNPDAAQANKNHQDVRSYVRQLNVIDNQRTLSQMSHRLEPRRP
Rap guanine nucleotide exchange factor 3 (Homo sapiens), sequence (O95398 whole entry, looked up): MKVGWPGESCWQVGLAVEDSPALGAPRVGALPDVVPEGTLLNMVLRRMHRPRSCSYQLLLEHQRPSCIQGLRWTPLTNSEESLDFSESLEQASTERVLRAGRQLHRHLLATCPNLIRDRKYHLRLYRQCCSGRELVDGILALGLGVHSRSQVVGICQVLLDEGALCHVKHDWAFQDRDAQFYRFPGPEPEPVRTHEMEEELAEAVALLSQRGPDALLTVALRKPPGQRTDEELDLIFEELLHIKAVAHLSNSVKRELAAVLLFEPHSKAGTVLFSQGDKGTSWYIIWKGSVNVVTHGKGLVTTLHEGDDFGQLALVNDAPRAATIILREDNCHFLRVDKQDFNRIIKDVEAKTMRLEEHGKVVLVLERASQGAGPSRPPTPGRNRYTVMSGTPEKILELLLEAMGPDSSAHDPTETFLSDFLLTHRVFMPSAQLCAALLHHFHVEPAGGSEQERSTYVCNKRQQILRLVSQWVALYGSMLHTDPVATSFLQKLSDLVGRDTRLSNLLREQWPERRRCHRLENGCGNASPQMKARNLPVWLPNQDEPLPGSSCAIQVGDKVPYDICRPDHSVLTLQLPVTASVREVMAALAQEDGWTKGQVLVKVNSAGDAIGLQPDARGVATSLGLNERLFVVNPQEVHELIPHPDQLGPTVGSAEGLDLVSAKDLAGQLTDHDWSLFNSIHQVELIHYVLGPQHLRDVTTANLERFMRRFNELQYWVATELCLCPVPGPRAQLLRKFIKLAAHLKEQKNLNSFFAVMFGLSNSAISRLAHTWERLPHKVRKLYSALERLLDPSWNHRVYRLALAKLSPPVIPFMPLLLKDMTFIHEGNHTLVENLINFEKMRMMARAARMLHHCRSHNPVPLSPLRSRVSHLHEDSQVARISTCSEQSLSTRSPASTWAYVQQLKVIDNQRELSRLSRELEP
Catechol O-methyltransferase (Homo sapiens), sequence (P21964 whole entry, looked up): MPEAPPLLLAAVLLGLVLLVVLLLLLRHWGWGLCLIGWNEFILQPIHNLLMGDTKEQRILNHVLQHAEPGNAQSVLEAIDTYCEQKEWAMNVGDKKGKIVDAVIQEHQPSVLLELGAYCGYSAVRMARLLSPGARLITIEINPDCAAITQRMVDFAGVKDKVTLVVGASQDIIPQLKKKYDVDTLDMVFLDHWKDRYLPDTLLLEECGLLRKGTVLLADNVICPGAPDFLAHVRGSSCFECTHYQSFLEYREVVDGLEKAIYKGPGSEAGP

In the case of `Nc1ccc(C(=O)Nc2ccccc2N)cc1`, the Potency [1] is reported as 9.44 µM (active) and the Potency [2] is reported as 8.41 µM (active).
For `COc1ccc(C2C(=O)c3ccccc3C2=O)cc1`, the Potency [1] was “inactive” and the Potency [2] was “inactive”.
For `CN1[C@@H]2CC[C@H]1CC(OC(=O)c1c[nH]c3ccccc13)C2` (some centres not stated), the Potency [1] was “inactive” and the Potency [2] was “inactive”.
With `NC(CO)(CO)CO` the Potency [1] was “inactive” and the Potency [2] was “inactive”.
For `CCCCCCCCCCCCCCCCOP(=O)([O-])OCC[N+](C)(C)C`, the Potency [1] was 10.6 µM (active) and the Potency [2] was 11.9 µM (active).
In the case of `Oc1cc(O)c2c(c1)O[C@H](c1ccc(O)c(O)c1)[C@H](O)C2`, the Potency [1] is reported as “inactive” and the Potency [2] is reported as “inactive”.
In the case of `Cc1cc2c(cc1CC(=O)c1sccc1S(=O)(=O)Nc1onc(C)c1Cl)OCO2`, the Potency [1] is reported as “inactive” and the Potency [2] is reported as “inactive”.
With `c1ccc(CNCCNCc2ccccc2)cc1` the Potency [1] was “inactive” and the Potency [2] was “inactive”.
With `C[C@H](CCC(=O)O)[C@H]1CC[C@H]2[C@@H]3C(=O)C[C@@H]4CC(=O)CC[C@]4(C)[C@H]3CC(=O)[C@]12C` the Potency [1] was “inactive” and the Potency [2] was “inactive”.
For `Cc1cc(=O)n(-c2ccccc2)n1C`, the Potency [1] was “inactive” and the Potency [2] was “inactive”.
For `NC(CS)C(=O)O` (configuration not stated), the Potency [1] was “inactive” and the Potency [2] was “inactive”.
For `CC[N+](CC)(CCNC(=O)C(=O)NCC[N+](CC)(CC)Cc1ccccc1Cl)Cc1ccccc1Cl`, the Potency [1] was “inactive” and the Potency [2] was “inactive”.
With `NC[C@H]1O[C@H](O[C@H]2[C@H](O)[C@@H](O[C@H]3O[C@H](CO)[C@@H](O)[C@H](N)[C@H]3O)[C@H](N)C[C@@H]2N)[C@H](N)[C@@H](O)[C@@H]1O` the Potency [1] was “inactive” and the Potency [2] was “inactive”.
With `C=C1C[C@H]2[C@@H]3C=C(C)C4=CC(=O)CC[C@]4(C)[C@H]3CC[C@]2(C)[C@@]1(OC(C)=O)C(C)=O` the Potency [1] was 23.7 µM (active) and the Potency [2] was 4.22 µM (active).
In the case of `CCCCCCCCCCCCCCCC[N+](C)(C)CCN(Cc1ccc(OC)cc1)c1ncccn1`, the Potency [1] is reported as 0.668 µM (active) and the Potency [2] is reported as 0.75 µM (active).
In the case of `CN=C(NC#N)Nc1ccc(C2=NNC(=O)CC2C)cc1` (configuration not stated), the Potency [1] is reported as “inactive” and the Potency [2] is reported as “inactive”.
With `CCn1cc(C(=O)O)c(=O)c2cnc(N3CCCC3)nc21` the activity change, negative = viability loss [1] was 4% [at 9.23 µM] (inactive) and the activity change, negative = cell killing [2] was -0.361% [at 9.23 µM] (inactive).
For `Cc1ccnc(NS(=O)(=O)c2ccc(N)cc2)n1`, the Potency [1] was “inactive” and the Potency [2] was “inactive”.
For `CCOc1ccc(NC(=O)CC(C)O)cc1` (configuration not stated), the Potency [1] was “inactive” and the Potency [2] was “inactive”.
In the case of `Nc1ccc(/C=C/c2ccc(N)cc2S(=O)(=O)O)c(S(=O)(=O)O)c1`, the outcome [1] is reported as “inactive [at 0.588 µM]” and the outcome [2] is reported as “inactive [at 0.588 µM]”.
For `COc1c(C)c2c(c(O)c1C/C=C(\C)CCC(=O)O)C(=O)OC2`, the Potency [1] was 66.8 nM (active) and 833 nM (active) and the Potency [2] was 53.1 nM (active) and 590 nM (active).
For `CN(C)CCCOc1nn(Cc2ccccc2)c2ccccc12`, the Potency [1] was 9.44 µM (active) and 25.8 µM (active) and the Potency [2] was 10.6 µM (active) and 14.5 µM (active).
For `COc1cc(NS(C)(=O)=O)ccc1Nc1c2ccccc2nc2ccccc12`, the Potency [1] was 0.417 µM (active) and the Potency [2] was 0.332 µM (active).
For `CC(=O)Oc1ccc(C(=C2CCCCC2)c2ccc(OC(C)=O)cc2)cc1`, the Potency [1] was “inactive” and the Potency [2] was “inactive”.
For `NC(=O)c1cc[n+](CC2=C(C(=O)[O-])N3C(=O)[C@@H](NC(=O)Cc4cccs4)[C@H]3SC2)cc1`, the Potency [1] was “inactive” and the Potency [2] was “inactive”.
For `OC[C@H]1O[C@H](O[C@]2(CCl)O[C@H](CCl)[C@@H](O)[C@@H]2O)[C@H](O)[C@@H](O)[C@H]1Cl`, the Potency [1] was “inactive” and the Potency [2] was “inactive”.
In the case of `O=c1ccc2ccccc2o1`, the Potency [1] is reported as “inactive” and the Potency [2] is reported as “inactive”.
With `COc1cc(N)c(Cl)cc1C(=O)NC1CCN(CCCOc2ccc(F)cc2)CC1OC` (configuration not stated) the Potency [1] was 15 µM (active) and the Potency [2] was 21.1 µM (active).
In the case of `CCCCCCCCCCCCCCNCCO`, the Potency [1] is reported as 7.5 µM (active) and the Potency [2] is reported as 7.5 µM (active).
In the case of `CCN1CCCC1=O`, the Potency [1] is reported as “inactive” and the Potency [2] is reported as “inactive”.
With `COCc1c(C(C)C)nc(C(C)C)c(/C=C/[C@@H](O)C[C@@H](O)CC(=O)O)c1-c1ccc(F)cc1` the Potency [1] was 0.335 µM (active) and the Potency [2] was 0.211 µM (active).
For `C=CCc1ccc(O)c(OC)c1`, the Potency [1] was “inactive” and the Potency [2] was “inactive”.
With `CC(=O)OCC(=O)[C@@]12OC(C)(C)O[C@@H]1C[C@H]1[C@@H]3C[C@H](F)C4=CC(=O)C=C[C@]4(C)[C@@]3(F)[C@@H](O)C[C@@]12C` the Potency [1] was “inactive” and the Potency [2] was 0.9 nM (active) and inactive.
For `O=S1(=O)c2cccc3cccc(c23)N1CCCN1CCN(c2ccc(F)cc2)CC1`, the Potency [1] was “inactive” and the Potency [2] was “inactive”.
For `CC(C)(C)CC(C)(C)c1ccc(OCCOCC[N+](C)(C)Cc2ccccc2)cc1`, the Potency [1] was 1.19 µM (active) and 1.83 µM (active), the Potency [2] was 944 nM (active) and 1.63 µM (active) and the activity [3] was -13.4%. For the same molecule, the activity change, negative = inhibition [4] was -8.7%.
With `COc1cc2c(cc1O)CC[C@@H]1[C@@H]2CC[C@]2(C)[C@@H](O)CC[C@@H]12` the Potency [1] was 0.742 µM (active), the Potency [2] was 0.59 µM (active) and the Potency [5] was “inactive”. The outcome [6] was “inactive”, the Potency [7] was “inactive” and the Potency [8] was “inactive”.
For `CC(=O)OCC(=O)[C@@]1(O)CC[C@H]2[C@@H]3CCC4=CC(=O)C=C[C@]4(C)[C@H]3[C@@H](O)C[C@@]21C`, the Potency [2] was 18.8 nM (active) and 183 nM (active).
In the case of `Cc1c(C(C)C)c(=O)n(-c2ccccc2)n1C`, the Potency [1] is reported as “inactive” and the Potency [2] is reported as “inactive”.
With `Cc1ccc(Nc2c(F)cccc2Cl)c(CC(=O)O)c1` the Potency [2] was “inactive”.
With `CC(=O)OCC(=O)[C@@]1(OC(C)=O)[C@@H](C)C[C@H]2[C@@H]3C[C@H](F)C4=CC(=O)C=C[C@]4(C)[C@@]3(F)[C@@H](O)C[C@@]21C` the Potency [2] was 0.0188 µM (active).
In the case of `C[C@]12CCC(=O)C=C1CC[C@H]1[C@@H]3CC[C@](O)(C(=O)CO)[C@@]3(C)C[C@H](O)[C@@]12F`, the Potency [2] is reported as 0.0106 µM (active).
In the case of `C/C=C(/C(=C/C)c1ccc(O)cc1)c1ccc(O)cc1`, the Potency [1] is reported as 14.8 µM (active), the Potency [2] is reported as 10.5 µM (active) and the Potency [5] is reported as “inactive”. For the same molecule, the outcome [6] was “inactive”, the Potency [7] was “inactive” and the Potency [8] was 22.1 µM (active). For the same molecule, the activity change, negative = inhibition [8] was -2.47% [at 12.7 µM] (inactive) and the activity change, negative = inhibition [9] was -9.27% [at 30.8 µM] (inactive).
